Compound activity: PubChem, National Center for Advancing Translational Sciences (NCATS)
LmPK inhibitor – LmPK (Leishmania mexicana) enzyme inhibition | 0.37% of 290,000 active | purified LmPK, Kinase-Glo ATP luminescence, 1 h | Potency, µM (highest dose often 57.5 µM), without a hit: at the top dose activity change, negative = inhibition, usual class: inhibitors | Q27686; also: % is scaled to controls: 0 for no effect and ±100 for the full control effect
Target sequence (Q27686 whole entry, looked up): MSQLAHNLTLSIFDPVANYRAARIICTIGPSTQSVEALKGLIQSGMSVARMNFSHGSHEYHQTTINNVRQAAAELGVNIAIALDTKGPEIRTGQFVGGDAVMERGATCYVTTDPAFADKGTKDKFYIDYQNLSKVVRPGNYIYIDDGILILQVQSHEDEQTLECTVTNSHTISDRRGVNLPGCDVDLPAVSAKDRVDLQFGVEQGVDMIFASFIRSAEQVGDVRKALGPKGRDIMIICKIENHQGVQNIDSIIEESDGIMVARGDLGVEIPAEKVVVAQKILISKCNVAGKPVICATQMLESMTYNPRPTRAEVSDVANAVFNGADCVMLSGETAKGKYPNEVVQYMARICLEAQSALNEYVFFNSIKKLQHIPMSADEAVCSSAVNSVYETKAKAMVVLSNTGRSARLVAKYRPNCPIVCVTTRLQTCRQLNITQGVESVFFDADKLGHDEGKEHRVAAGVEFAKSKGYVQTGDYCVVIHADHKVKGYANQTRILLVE
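Screened at intermediate enzyme activity to detect both inhibitors and activators: LmPK at 0.1 nM, with a 0.5 nM enzyme column as activation reference. PEP 0.5 mM, ADP 0.1 mM; ATP detected by luminescence after 1 h.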
RE007 growth inh – less growth of the S. pombe RE007 Vpr strain | S. pombe RE007 Vpr strain, BacTiter-Glo ATP luminescence, 24 h | Potency, µM (titrated, usually from 92.2 µM), without a hit: at the top dose activity change, negative = less growth, hits mostly inhibitors | 0.21% of 360,000 active; active = well fitted falling curve with a large enough effect; inconclusive = small, poorly fitted or top-dose-only effect; inactive = no such curve, though single readings can be large or run the other way; also: % is scaled to controls: 0 for no effect and ±100 for the full control effect; nearly all actives have a fitted effect of over 50% in size
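Fission yeast strain RE007, carrying one chromosomally integrated HIV-1 vpr copy, was seeded at OD 0.01 in PMG+AL medium with 23 nL pinned compound. After 24 h at 30 °C and 99% humidity, viability was read by BacTiter-Glo luminescence.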
NS1 function inh – influenza NS1 inhibition; Potency, µM (doses to about 46.1 µM), for the others: top-dose activity, positive = more growth; 0.4% of 270,000 active; AID 2326; calls by dose curve; also: actives are rising curves; nearly all actives have a fitted effect of over 50% in size
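In this qHTS, NS1 from influenza A is expressed in budding yeast, where it slows growth. Cells are switched from glucose to 2% galactose medium (pH 6.0, -URA), treated with compound, and growth recovery is read at OD600.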
Tb PYK inh – T. brucei pyruvate kinase inhibition; 0.12% of 410,000 active; Potency, µM (series often up to 76.8 µM), for inactives: top-dose activity, negative = inhibition, most hits filed as inhibitors; AID 624173; TbPYK enzyme, Kinase-Glo Plus ATP luminescence, 45 min; Q57TT1; also: % is scaled to controls: 0 for no effect and ±100 for the full control effect; nearly all actives have a fitted effect of over 50% in size
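T. brucei PYK with substrate was exposed to pin-transferred compounds across a concentration series, then started with 130 uM ADP (final). After 45 min at room temperature, Kinase-Glo Plus luminescence was read, normalized and curve-fitted.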
SARS PLpro yeast – blocks SARS-CoV papain-like protease in a yeast assay; Potency, µM (doses to about 32.9 µM), for the others: top-dose activity, positive = growth rescue, hits mostly activators; S. cerevisiae expressing SARS-CoV PLpro, growth rescue; 0.19% of 330,000 active; calls by dose curve; also: 0% is about no effect; nearly all actives have a fitted effect of over 55% in size
Sm TGR inh – inhibitors of Schistosoma mansoni thioredoxin glutathione reductase; Q962Y6; purified TGR, DTNB reduction, TNB absorbance 405 nm; Potency, µM (top dose mostly 114 µM), inactives show at the top dose activity change, negative = inhibition, actives largely listed as inhibitors; 3% of 360,000 active; AID 485364; also: % is scaled to controls: 0 for no effect and ±100 for the full control effect; nearly all actives have a fitted effect of over 60% in size
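First, TGR (20 nM dispensed) and NADPH were mixed with compound. Second, a 15 min room-temperature incubation followed. Third, further NADPH and then DTNB were added to start the reaction. Finally, TNB absorbance was monitored kinetically.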
An asterisk follows results filed as active; ? = inconclusive; . = not tested or not shown; [ ] = remark or other dose. In the library only some 3.3% were active in any assay of this set; here they are far more common. Unless noted, calls follow the shape of the dose curve; as a rule, active = well fitted curve in the direction sought with a large enough effect; inconclusive = small, poorly fitted or top-dose-only effect, or another doubt; inactive = no such curve, though single readings can be large; an effect the other way counts as inactive or inconclusive. Potency is read from the fitted curve at half-maximal effect.

SMILES	LmPK inhibitor	RE007 growth inh	NS1 function inh	Tb PYK inh	SARS PLpro yeast	Sm TGR inh
COc1cccc(CNC(=O)CSc2ncc3c(n2)-c2cc(Cl)ccc2N(C)S3(=O)=O)c1	.	.	.	-1%	.	10%
CN(C)c1oc(/C=C/c2cccs2)nc1S(=O)(=O)c1ccccc1	1%	-6%	2%	6%	0%	35µM*
N/C(=N\OC(=O)c1ccc(Br)o1)c1ccccn1	13µM*	?	-34%	-21%	-21%	1%
Cc1ccc(N2C(=O)NC(=O)/C(=C/c3ccc(OC(=O)c4cccs4)cc3)C2=O)cc1	-2%	-28%	-57%	-27%	3%	35µM*
Cc1ccc(S(=O)(=O)c2nc(-c3cccc(C)c3)oc2N2CCCCC2)cc1	.	.	.	2%	.	20µM*
O=C(O)CC12C[C@H]3C[C@@H](CC(O)(C3)C1)C2	.	.	-1%	.	.	.
Cc1nc2ccccc2nc1CN1CCN(Cc2ccc(F)c(F)c2)C(CCO)C1 (stereo unspecified)	0%	7%	-1%	1%	0%	14µM*
COc1cc2ccccc2cc1C(=O)N1CCN(c2nc3ccc(F)cc3s2)CC1	.	.	.	-12%	.	6%
Cc1cccc(CNC(=O)C2CCN(c3nc4ccc(Cl)cc4[nH]3)CC2)c1	.	.	.	0%[15.4 µM]	.	4%
Cc1ccc(Cl)cc1NC(=O)CCCN1C(=O)CCn2nc(-c3cn(C)c4ccccc34)cc21	.	.	.	2%	.	-5%
O=C(CC1C(=O)NCCN1Cc1ccccc1F)NC1CCCCCC1 (stereo unspecified)	-7%	.	8%	.	2%	?
CC(=O)Nc1ccc2nc(CN3CCN(CC=C(C)C)C(CCO)C3)ccc2c1 (stereo unspecified)	3%	2%	10%	-1%	0%	20µM*
CCCN1C(=O)C(Cc2nc3ccccc3c(=O)n2CC)c2ccccc21 (stereo unspecified)	.	.	.	-5%	.	0%
COc1ccccc1NC(=O)CSc1nncn2c1cc1sccc12	.	.	.	-3%	.	5%
Cn1c(-c2ccc(Br)o2)nc2cc(Br)ccc21	-25%	-8%	-84%	?	-2%	13µM*
CC(C)C(CC(=O)NCc1ccco1)c1ccco1 (stereo unspecified)	6%	-3%	-2%	-6%	1%	22µM*
COCCCOc1cc(C[C@@H](C[C@H](N)[C@@H](O)C[C@H](C(=O)NCC(C)(C)C(N)=O)C(C)C)C(C)C)ccc1OC	.	.	.	0%	.	.
Cc1ccc(-n2nc3c(n2)/C(=N/O)CC/C3=N\O)cc1	14µM*	?	0%	-14%	-35%	9%
CCOC(=O)/C=c1\s/c(=C\c2ccc(-c3ccccc3)cc2)c(=O)n1CC(=O)NCc1ccc2c(c1)OCO2	0%	.	11µM*	-14%	-17%	-9%
COc1ccc(C(=O)NC(=S)Nc2ccc(CN3CCOCC3)cc2)cc1OC	3%	-2%	3%	0%	0%	20µM*
CCc1ccc(NS(=O)(=O)c2ccc3[nH]cc(C(=O)NCc4ccc(C)cc4)c(=O)c3c2)cc1	.	.	.	-3%	.	20%
C(=N\Nc1nc2ccccc2s1)/c1ccccn1	?	14µM*	-83%	-16%	-7%	2%
COc1ccc(-c2ccc(CCC(=O)O)n2-c2cc(Cl)ccc2O)cc1	.	.	.	-9%	.	?
CCOc1ccc2c(c1)[C@@H]1C=CC[C@@H]1[C@H](c1ccccc1Cl)N2	.	.	.	-5%	.	-7%
CC(=O)N[C@H]1[C@H](O[C@@H]2c3ccc(c(Cl)c3)Oc3cc4cc(c3O[C@@H]3O[C@H](CO)[C@@H](O)[C@H](O)C3C)Oc3ccc(cc3Cl)C[C@H]3NC(=O)[C@@H](N)c5ccc(O)c(c5)Oc5cc(O)cc(c5)[C@H](NC3=O)C(=O)N[C@H]4C(=O)N[C@H]3C(=O)N[C@@H]2C(=O)N[C@@H](C(=O)O)c2cc(O)cc(O[C@H]4O[C@H](CO)[C@@H](O)C(O)[C@@H]4O)c2-c2cc3ccc2O)O[C@H](CO)[C@@H](O)[C@@H]1O (stereo partly specified)	.	.	.	3%[33.2 µM]	.	.
SMILES	LmPK inhibitor	RE007 growth inh	NS1 function inh	Tb PYK inh	SARS PLpro yeast	Sm TGR inh
Cc1cccc(N2C(=O)CC(Sc3nc(-c4ccccc4)c4cc(Cl)ccc4n3)C2=O)c1 (stereo unspecified)	7%	1%	?	4%	-9%	3%
Cc1cccc(Cc2c(C)nc3nc(SCc4ccccc4C)nn3c2C)c1	.	.	.	-5%	.	-6%
COC(=O)c1ccc([C@H]2Nc3ccc(S(=O)(=O)Nc4cccc(C)c4)cc3[C@H]3C=CC[C@H]32)cc1	.	.	.	-5%	.	25µM*
Cc1ccc(-c2csc(NC(=S)NC(=O)c3ccco3)n2)cc1	0%	-7%	5%	12%	6%	-28%
Clc1cccc(-n2ncc3c(Nc4ccc5c(c4)OCCO5)ncnc32)c1	.	.	.	4%	.	-1%
CC[C@@H]([C@H](C)O)n1ncn(-c2ccc(N3CCN(c4ccc(OCC5CO[C@@](Cn6cncn6)(c6ccc(F)cc6F)C5)cc4)CC3)cc2)c1=O (stereo partly specified)	.	.	.	17%	.	.
CCN(CC(=O)Nc1cc(Cl)ccc1C)C(=O)CCOc1ccccc1C	9%	20%	1%	-5%	-2%	35µM*
CCSC1(SCC)N=C(N)C2(C#N)C(c3ccccc3)NC(C)=C(C)C12C#N (stereo unspecified)	2%	56µM*	7%	-3%	-1%	-6%
COc1ccc(C(=O)NCCS(=O)(=O)NCc2ccc(C)cc2)cc1	.	8%	.	0%	2%	-2%
COc1cc(C2C(C#N)=C(N)N(c3ccc(F)cc3)C3=C2S(=O)(=O)CC3)ccc1O (stereo unspecified)	0%	-21%	.	?	-3%	45µM*
COc1ccccc1NC(=O)Cn1c(=O)c(CNc2ccccc2)cc2cc(OC)c(OC)cc21	.	.	.	-3%	.	?
CCc1ccccc1NC(=O)c1nc2nc(C)cc(C(F)F)n2n1	.	.	.	1%	.	7%
CCCOCc1ccc(O)c2ncccc12	2%	40µM*	-79%	3%	-17%	28µM*
Cc1ccc(-c2c(C#N)c(N)nc3c2CCCC3)o1	-22%	2%	.	-3%	1%	25µM*
Cc1ccc(C)c(N2C(=O)C3C4C=CC(CC4)C3C2=O)c1 (stereo unspecified)	1%	-20%	14%	4%	2%	?
CCCc1cc(=O)[nH]c(SCC(=O)NC)n1	-7%	-8%	-3%	-1%	-8%	25%
O=CN/N=C/c1c(O)ccc2ccccc12	-7%	-8%	-48%	-2%	-1%	0%
Cc1ccccc1-n1c(O)c(/C=N/NC(=O)c2ccccc2O)c(=O)[nH]c1=S	7%	2%	3%	-20%	11%	-21%
CC1=C(c2ccc(NN=C(C#N)C#N)cc2)NNC(=O)C1	.	.	.	1%	.	.
CCCCN(C)CCCNC(=O)Cn1ncc2c3ccccc3n(Cc3cc(C)ccc3C)c2c1=O	.	.	.	0%	.	-18%
COC(=O)CCCC1=CC2=CC(=O)C(C)(OC(=O)c3cccs3)C(=O)C2=CN1Cc1ccco1 (stereo unspecified)	4%[11.5 µM]	-13%	7%	-4%	2%	35µM*
C#CCOCCOCCOCCNc1nc(N2CCN(C(=O)CCCCCCCCCCNC(=O)[C@H](CCCCN)n3cc(C)nn3)CC2)nc(N2CCN(C(=O)CCCCCCCCCCNC(=O)[C@@H]([C@H](C)CC)n3cc(CCCCCN)nn3)CC2)n1	.	.	.	.	-4%	25µM*
